Measurements reported in PubChem BioAssay.
Inconclusive results are not listed. Activity calls are given as the source filed them. Unless noted, how the calls were made is not given here.

How the values were obtained:
[1] = antimalarial activity against Dd2 strain (AID 2302;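 active means growth inhibition above 50% at the single 2 µM test dose, taken to imply half-maximal potency below 2 µM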;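 further: 0% = DMSO untreated growth and 100% = chloroquine plus artemisinin killed control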); settings: P. falciparum Dd2 in RBCs, LDH growth readout, 72 h; at 2 µM; stronger effect = higher value
[2] = human hepatoma cell viability loss – ATP luminescence, cytotoxicity control for P. falciparum antimalarial project, primary screen (AID 2303;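 active means inhibition above 50%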;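 further: 0% = DMSO wells and 100% = digitonin-killed cells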); settings: HepG2 viability, 24-48 h, at 10 µM, stronger effect = higher value
[3] = biological target: L-lactate dehydrogenase (Plasmodium falciparum (isolate CDC / Honduras)) (UniProt Q27743); assay: PfLDH activity inhibition – cell lysate, 3D7 strain, counter-screen for P. falciparum growth inhibition project (AID 2304);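 further: 0% = vehicle and 100% = reference inhibitor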; settings: P. falciparum 3D7 crude extract, LDH APAD/NBT absorbance; at 2 µM; stronger effect = higher value
L-lactate dehydrogenase (Plasmodium falciparum (isolate CDC / Honduras)), sequence (Q27743 whole entry, looked up): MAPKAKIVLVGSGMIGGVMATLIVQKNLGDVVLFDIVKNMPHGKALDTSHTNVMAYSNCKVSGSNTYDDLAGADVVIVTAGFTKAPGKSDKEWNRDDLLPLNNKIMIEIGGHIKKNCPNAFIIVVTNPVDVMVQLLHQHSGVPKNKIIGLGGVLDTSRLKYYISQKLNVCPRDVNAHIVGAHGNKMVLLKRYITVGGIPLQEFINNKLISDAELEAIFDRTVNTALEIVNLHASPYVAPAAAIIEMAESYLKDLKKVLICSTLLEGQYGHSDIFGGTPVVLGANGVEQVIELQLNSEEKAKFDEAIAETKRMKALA

[4] = inhibition of 3D7 malaria parasite growth – strain 3D7 (AID 2306);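 further: 0% = DMSO wells and 100% = chloroquine plus artemisinin control wells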; settings: P. falciparum 3D7 erythrocytic growth, LDH absorbance, 72 h; at 2 µM; stronger effect = higher value
[5] = compounds altering circadian rhythm period length – cell-based, LOPAC library, luminescence reporter (AID 2774); settings: circadian reporter cells, at 7 µM, actives lie on both sides;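 further: values are relative to mean of DMSO wells on each plate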
[6] = biological target: ATP-dependent translocase ABCB1 (Homo sapiens) (UniProt P08183); assay: P-glycoprotein substrate transport blockade – cell-based (AID 377; in the data active means fluorescence slope change above about 50%); settings: MDR1-expressing cells, fluorescent substrate accumulation slope; stronger effect = higher value; concentration not given here
ATP-dependent translocase ABCB1 (Homo sapiens), sequence (P08183 whole entry, looked up): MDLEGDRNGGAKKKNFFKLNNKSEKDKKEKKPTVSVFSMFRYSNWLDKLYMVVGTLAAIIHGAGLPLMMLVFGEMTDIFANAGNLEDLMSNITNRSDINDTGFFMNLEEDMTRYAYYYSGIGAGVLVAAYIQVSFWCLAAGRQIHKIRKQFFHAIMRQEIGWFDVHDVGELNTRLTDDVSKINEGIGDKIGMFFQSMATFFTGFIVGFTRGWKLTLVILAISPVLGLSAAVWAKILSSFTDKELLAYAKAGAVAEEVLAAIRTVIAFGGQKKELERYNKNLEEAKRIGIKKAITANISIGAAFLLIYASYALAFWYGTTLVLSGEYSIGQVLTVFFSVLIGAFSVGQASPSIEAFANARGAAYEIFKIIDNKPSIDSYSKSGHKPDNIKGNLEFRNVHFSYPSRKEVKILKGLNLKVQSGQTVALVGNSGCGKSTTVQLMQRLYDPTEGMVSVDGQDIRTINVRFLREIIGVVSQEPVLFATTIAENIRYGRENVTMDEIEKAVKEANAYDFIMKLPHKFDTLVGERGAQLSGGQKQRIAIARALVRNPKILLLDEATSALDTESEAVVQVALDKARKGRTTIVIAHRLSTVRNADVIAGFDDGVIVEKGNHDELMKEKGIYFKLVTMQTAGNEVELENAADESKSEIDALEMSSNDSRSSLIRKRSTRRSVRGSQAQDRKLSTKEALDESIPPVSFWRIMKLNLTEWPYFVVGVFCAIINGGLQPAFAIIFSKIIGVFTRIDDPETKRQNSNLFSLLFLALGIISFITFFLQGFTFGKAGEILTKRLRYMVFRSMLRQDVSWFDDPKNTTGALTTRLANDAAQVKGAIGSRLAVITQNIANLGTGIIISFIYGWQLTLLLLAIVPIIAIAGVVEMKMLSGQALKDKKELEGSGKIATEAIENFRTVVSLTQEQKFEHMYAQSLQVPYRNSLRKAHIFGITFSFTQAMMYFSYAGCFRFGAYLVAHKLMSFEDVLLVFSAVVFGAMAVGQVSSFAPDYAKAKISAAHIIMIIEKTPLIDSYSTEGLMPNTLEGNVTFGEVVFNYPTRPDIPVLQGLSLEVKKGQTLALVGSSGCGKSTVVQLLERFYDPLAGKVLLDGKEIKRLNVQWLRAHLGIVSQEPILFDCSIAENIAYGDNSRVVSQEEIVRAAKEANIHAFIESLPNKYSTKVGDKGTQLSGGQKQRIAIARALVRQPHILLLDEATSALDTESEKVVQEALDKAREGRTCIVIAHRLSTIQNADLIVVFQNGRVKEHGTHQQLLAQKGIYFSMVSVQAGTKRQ

[7] = compounds altering viability of human ES cells (AID 493140); settings: human embryonic stem cell survival screen; stronger effect = higher value;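 further: cells exposed to compounds for four days before counting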
[8] = P. berghei load reduction in hepatocytes – cell-based, HepG2, luciferase luminescence, HepG2 viability, primary screen (AID 624349; in the data active means parasite load remaining mostly below about 12%, no sharp cut-off; inactive means mostly above about 10%;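 further: 100% = mean of DMSO negative control wells on the same plate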); settings: P. berghei liver stage in HepG2, luciferase luminescence, concentration not given here; parasite load remaining: stronger effect = lower value; viability: measured here: HepG2 viability without parasites

With CN(C)CCCOc1ccc(-c2nc(-c3ccc4c(c3)CCC4=NO)c(-c3ccncc3)[nH]2)cc1 the growth inhibition [1] was 63% (active), the inhibition [2] was 68% (active) and the inhibition [3] was -3% (inactive). For the same molecule, the growth inhibition [4] was 96% (active).
In the case of Cc1cc(C)c(NC(=O)C[C@H](CC(=O)O)c2cccc3ccccc23)c(C(=O)N2CCC3(CCCC3)CC2)c1, the period change [5] was 0.275 h (inactive).
In the case of CC[C@H](C)[C@H](NC(=O)[C@H](CC1CCCCC1)[C@H](CC)N(O)C=O)C(=O)Nc1ccccn1, the growth inhibition [1] was 95% (active), the inhibition [2] was 14% (inactive) and the inhibition [3] was -1% (inactive). For the same molecule, the growth inhibition [4] was 96% (active).
In the case of COc1ccc(Nc2nc(NN=Cc3cc(Br)c(O)cc3O)nc(Nc3ccc([N+](=O)[O-])cc3)n2)cc1, the growth inhibition [1] was 23% (inactive), the inhibition [2] was 30% (inactive) and the inhibition [3] was 4% (inactive). For the same molecule, the growth inhibition [4] was 97% (active).
In the case of Oc1ccc(C=NNC(=S)Nc2cccc3ccccc23)c(O)c1, the growth inhibition [1] was 72% (active), the inhibition [2] was 8% (inactive) and the inhibition [3] was -4% (inactive). For the same molecule, the growth inhibition [4] was 89% (active).
For ON=C1CCc2cc(-c3cc(-c4ccc(OC5CCNCC5)cc4)oc3-c3ccncc3)ccc21, the growth inhibition [1] was 99% (active), the inhibition [2] was 34% (inactive) and the inhibition [3] was 3% (inactive). The growth inhibition [4] was 101% (active).
In the case of CN(C)c1nc(NCc2ccccc2)nc(NN=Cc2cc([N+](=O)[O-])ccc2O)n1, the growth inhibition [1] was 90% (active), the inhibition [2] was 48% (inactive) and the inhibition [3] was -5% (inactive). The growth inhibition [4] was 100% (active).
With Oc1ccc2ccccc2c1C=NNc1nc(Nc2ccccc2)nc(N2CCOCC2)n1 the growth inhibition [1] was 49% (inactive), the inhibition [2] was 66% (active) and the inhibition [3] was -5% (inactive). The growth inhibition [4] was 100% (active).
With NC(N)=NN=Cc1c[nH]c2ccc(-c3ccccc3)cc12 the growth inhibition [1] was 61% (active), the inhibition [2] was 15% (inactive) and the inhibition [3] was -2% (inactive). For the same molecule, the growth inhibition [4] was 84% (active).
In the case of Cc1ccc(-c2cncc(-c3cc(NC4CCN(Cc5ccccc5)CC4)nc(-c4ccccc4)n3)c2)cc1, the growth inhibition [1] was 66% (active), the inhibition [2] was -2% (inactive) and the inhibition [3] was -4% (inactive). For the same molecule, the growth inhibition [4] was 100% (active).
For COc1ccc2nc(/N=C(/N)NC(=O)Nc3ccccc3)nc(C)c2c1, the growth inhibition [1] was 15% (inactive), the inhibition [2] was 3% (inactive) and the inhibition [3] was -1% (inactive). The growth inhibition [4] was 90% (active).
With Nc1cc(C=Cc2ccc(O)cc2)nc2ccccc12 the growth inhibition [1] was 14% (inactive), the inhibition [2] was 15% (inactive) and the inhibition [3] was 3% (inactive). For the same molecule, the growth inhibition [4] was 100% (active).
With O=C(NC=Nc1cc([N+](=O)[O-])c(-c2cccnc2)n1-c1ccc(O)cc1)c1ccccc1 the growth inhibition [1] was 62% (active), the inhibition [2] was 17% (inactive) and the inhibition [3] was 6% (inactive). The growth inhibition [4] was 102% (active).
For CCN1CCN(c2cc(C)c3cc(NC(=O)c4ccc(C(C)(C)C)cc4)ccc3n2)CC1, the inhibition [2] was 34% (inactive), the inhibition [3] was -3% (inactive) and the growth inhibition [4] was 85% (active).
With c1cc2nc(CCCCc3nc4ccc(C5=N[C@H]6CCCC[C@H]6N5)cc4[nH]3)[nH]c2cc1C1=N[C@H]2CCCC[C@H]2N1 the growth inhibition [1] was 88% (active), the inhibition [2] was 5% (inactive) and the inhibition [3] was 6% (inactive). The growth inhibition [4] was 90% (active).
With CCN(CC)C(C)C(=O)N1c2ccccc2Sc2ccccc21 (stereo not given) the period change [5] was 0.095 h (inactive).
With CN(Cc1cnc2nc(N)nc(N)c2n1)c1ccc(C(=O)N[C@H](CCC(=O)O)C(=O)O)cc1 the growth inhibition [1] was 44% (inactive), the inhibition [2] was 65% (active) and the inhibition [3] was -4% (inactive). The growth inhibition [4] was 92% (active) and the period change [5] was 0.095 h (inactive).
With CN(C)C(=S)NN=Cc1cccc(O)c1O the growth inhibition [1] was 55% (active), the inhibition [2] was 11% (inactive) and the inhibition [3] was -2% (inactive). For the same molecule, the growth inhibition [4] was 91% (active).
For CCCO[C@H](C(=O)OC)[C@@H](CC1Cc2ccccc2C1)C(=O)NCCC1=CCCCC1, the growth inhibition [1] was 57% (active), the inhibition [2] was 6% (inactive) and the inhibition [3] was 1% (inactive). For the same molecule, the growth inhibition [4] was 93% (active).
For O=S(=O)(O)C1CCNCC1, the period change [5] was 0.07 h (inactive).
With CCOc1cc(C=Cc2nc3ccccc3c(=O)[nH]2)cc(Cl)c1O the growth inhibition [1] was 90% (active), the inhibition [2] was 25% (inactive) and the inhibition [3] was 2% (inactive). The growth inhibition [4] was 83% (active).
In the case of CC1(C)S[C@@H]2[C@H](NC(=O)C(NC(=O)N3CCNC3=O)c3ccccc3)C(=O)N2[C@H]1C(=O)O (stereo not given in full), the fluorescence slope change [6] was 25.1% (inactive).
For CC(=O)Nc1c(I)c(C(=O)NC2[C@H](O)OC(CO)[C@@H](O)[C@H]2O)c(I)c(N(C)C(C)=O)c1I (stereo not given in full), the fluorescence slope change [6] was 95.2% (active), the survival [7] was 16.9 (inactive) and the parasite load remaining [8] was 81% (inactive). It also gave a viability [8] of 75.5%.
